The list is not random: actives were taken first. Their share in the collection is about 1.1%.
DUSP3 inh: DUSP3 (human) phosphatase inhibition; recombinant VHR phosphatase, pNPP absorbance; 0.52% of 290,000 active; P51452; inhibition, % at 13.3 µM; in the data active = inhibition above about 50%
Target sequence (P51452 whole entry, looked up): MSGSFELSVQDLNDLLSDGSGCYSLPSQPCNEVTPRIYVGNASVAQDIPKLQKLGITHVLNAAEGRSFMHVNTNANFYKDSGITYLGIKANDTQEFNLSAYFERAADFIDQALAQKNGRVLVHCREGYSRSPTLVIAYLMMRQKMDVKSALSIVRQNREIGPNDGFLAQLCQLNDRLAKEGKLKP
BJeLR viability: kills HRASV12-expressing BJeLR cells; BJeLR (HRASV12) viability, CellTiter-Glo ATP luminescence, 48 h; inhibition, % (concentration not given with the values); 0.17% of 300,000 active; in the data active = inhibition above about 50%
PrPC TRFRET: inhibitors of human cell surface prion protein PrPC; P04156; TR-FRET read-out; inhibition, % at 13.8 µM; 0.43% of 370,000 active; AID 720596; in the data active = inhibition above about 24%
3CLpro inhibitor: SARS-CoV 3CLpro protease inhibition. 0.14% of 290,000 active. AID 1706. recombinant SARS-CoV 3CLpro, quenched FRET peptide cleavage. inhibition, % at 6 µM. P0C6X7; in the data active = inhibition above about 12%
A number is an active result; - = inactive; . = not tested or not shown.

SMILES | DUSP3 inh | BJeLR viability | PrPC TRFRET | 3CLpro inhibitor
CC1CCN(S(=O)(=O)c2ccc3c(c2)C(=NO)c2cc(S(=O)(=O)N4CCC(C)CC4)ccc2-3)CC1 | - | . | - | -
COc1cc(C2c3cc4c(cc3OC(C)(N3CCCC3)C2C)OCO4)cc(OC)c1OC (stereo unspecified) | . | . | - | .
COC(=O)c1cc2c(c3c4cc(F)ccc4n(S(=O)(=O)c4cccc(C)c4)c13)C(=O)N(Cc1ccco1)C2 | . | . | - | .
COc1ccc(-c2nc(CS(=O)(=O)CC(=O)NCCCN3CCN(C)CC3)c(C)o2)cc1 | 57 | - | - | -
CC(C)N(Cc1cnn(C)c1)C(=O)c1ccc(OC2CCN(Cc3ccccn3)CC2)cc1 | 57 | - | - | -
N#CC1=C(c2ccccc2)/C(=C/c2ccccc2)OC1=O | - | - | - | -
N=c1c2c(ncn1CCN1CCOCC1)Oc1ccc3ccccc3c1C2c1ccccc1 (stereo unspecified) | 55 | - | - | -
CN(C)S(=O)(=O)Oc1cccc(C(=O)Nc2ccccc2Cl)c1 | - | - | - | -
C[C@H](CO)N1C[C@H](C)[C@@H](CN(C)Cc2ccc(Oc3ccccc3)cc2)Oc2cc(Br)ccc2S1(=O)=O | . | . | - | .
COC(=O)C[C@](O)(CCCC(C)(C)O)C(=O)O[C@@H]1C(OC)=C[C@]23CCCN2CCc2cc4c(cc2[C@H]13)OCO4 | . | 92 | . | .
CCSCc1nnc(SCC(=O)Nc2ccc(OC)cc2)n1C | 57 | - | - | -
COc1cccc(/C=C2\SC(=S)N(CCCC(=O)Nc3cc(C)on3)C2=O)c1 | - | 100 | - | -
COc1cc(C(C)=O)ccc1OCc1cc(C(=O)N(C)CCC2CCCCO2)no1 (stereo unspecified) | 58 | - | - | -
C[C@@H]1CN([C@@H](C)CO)C(=O)CCCn2nncc2CO[C@@H]1CN(C)S(=O)(=O)c1ccc2c(c1)OCCCO2 | . | . | - | .
O=C(c1cccc(-c2ccccc2)c1)N1CC[C@@H](N2CCC(O)CC2)[C@H](O)C1 | 51.2 | - | - | -
COc1cc(C(=O)NS(=O)(=O)c2ccccc2C)ccc1Cc1cn(C)c2ccc(NC(=O)OC3CCCC3)cc12 | - | - | . | 15
CC(=O)Nc1ccc(CNc2nc3cc(-c4ccsc4)sc3c(=O)n2C)cc1 | . | . | - | .
COc1ccc(CN(C(=O)c2snc(C(N)=O)c2N)C(CC(C)C)C(=O)NC2CCCCC2)cc1 (stereo unspecified) | - | - | - | -
Cc1cccc(C(=O)N[C@H](C(=O)Nc2ncc(C)s2)C(C)C)c1 | - | - | 41 | -
COc1ccc(N=NC2=C(O)CC(C)(C)CC2=O)c(OC)c1 | 53 | - | - | -
O=C(CC1CCCC1)N[C@H](C(=O)N1CCC[C@H]1C(=O)NC1CCCC1)c1ccccc1 | . | . | - | .
Cc1ccc(-c2cc3c(N=O)c4ccccc4c-3n[nH]2)cc1 | - | 69.8 | - | -
CCCc1cc(=O)oc2cc(OCC(=O)NCC(O)c3ccccc3)ccc12 (stereo unspecified) | 53 | - | - | -
CCc1nonc1NC(=O)c1oc2ccccc2c1C | 50.2 | - | - | -
O=C(CC(c1ccccc1)c1ccccc1)Nc1ccc(Cl)cn1 | - | - | 29 | -
SMILES | DUSP3 inh | BJeLR viability | PrPC TRFRET | 3CLpro inhibitor
COCC(=O)N(Cc1cc2ccc(C)c(C)c2n2nnnc12)C1CCCC1 | 54 | - | - | -
CN1CCN(CCC(=O)N/N=C/c2cc3c(cc2[N+](=O)[O-])OCO3)CC1 | - | - | - | -
Cc1[nH]n(-c2ccccc2)c(=O)c1/C=N/Nc1nncc(-c2ccccc2)n1 | - | 57 | - | -
C[C@H](CO)N1C[C@H](C)[C@@H](CN(C)C(=O)NC2CCCCC2)Oc2ccc(NC(=O)C3CC3)cc2C1=O | . | . | - | .
Cc1ccc(S(=O)(=O)N2[C@@H](CCO)OC[C@H]2C(C)C)cc1 | . | . | - | .
CCc1nc2ccc(C(=O)Nc3cccc(OCC(=O)N(C)C)c3)cn2c1N(C)Cc1cc2ccccc2s1 | . | . | - | .
O=C(Nc1ccccc1)c1cn(CCBr)cn1 | . | - | - | .
CCN(CC)S(=O)(=O)c1ccc(NC(=O)Nc2cccc(C(F)(F)F)c2)cc1 | - | - | 43 | -
CCCCN(CCCC)c1nc(OC)nc(-n2nnc(C(C)=O)c2C)n1 | - | - | - | -
CC(C)NC(=O)c1ccc(CSCc2ccccc2Cl)o1 | 57 | - | - | -
Cc1cc(C)n(-c2ccc(Cl)c(C(=O)O)c2)n1 | - | - | - | -
COc1cc2[nH]c(=S)nc(NC3CCCCCC3)c2cc1OC | - | . | 25 | -
c1coc(-c2nc(-c3ccco3)c(-c3ccco3)nc2-c2ccco2)c1 | 50.6 | - | - | -
